From PubChem BioAssay (Tox21)
Results filed as inconclusive are left out. Where a structure was tested more than once in an assay, its records may differ in their call. The source made the active and inactive calls. Unless noted, calls come from the whole dose curve; as a rule, active = well fitted curve in the direction sought with a large enough effect in the repeat runs; inconclusive = weak or mixed curves; inactive = no such curve, though single readings can be large; an effect the other way counts as inactive or inconclusive.

How the values were obtained:
[1] = qHTS assay to identify small molecule antagonists of the estrogen related receptor (ERR) signaling pathway from Tox21 library - cell viability counter screen (AID 1224834); note: nearly all actives have a fitted effect of over 30% in size; note: potency is the fitted concentration of half-maximal effect
How it was run: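 Compounds in DMSO were pinned onto ERR cells that had been incubated for 6 h, and the plates were held at 37 C for 17.5 h. CellTiter-Fluor reagent was then added and fluorescence was measured after 30 min.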

[2] = target: Luciferin 4-monooxygenase (Photinus pyralis) (UniProt P08659); assay: qHTS assay to identify small molecule inhibitors of firefly luciferase (AID 1224835); note: nearly all actives have a fitted effect of over 25% in size; note: potency is the fitted concentration of half-maximal effect
How it was run: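 Quantitative HTS format; KM concentrations of both substrates. Purified P. pyralis FLuc activity quantified from luminescence images.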

[3] = qHTS assay to identify small molecule agonists of the constitutive androstane receptor (CAR) signaling pathway - cell viability counter screen (AID 1224836); note: nearly all actives have a fitted effect of over 45% in size; note: potency is the fitted concentration of half-maximal effect
How it was run: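 Compound titrations (15 concentrations) went onto HepG2-CYP2B6-hCAR cells 4 h after seeding, alongside PK11195 at a final 0.75 uM; a 23 h, 37 C/5% CO2 incubation preceded CellTiter-Fluor viability measurement.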

[4] = qHTS assay to identify small molecule antagonists of the constitutive androstane receptor (CAR) signaling pathway - cell viability counter screen (AID 1224837); note: nearly all actives have a fitted effect of over 45% in size; note: potency is the fitted concentration of half-maximal effect
How it was run: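 Cells are seeded, rested 4 hr at 37 C/5% CO2, dosed with compound (15-point series) and 50 nM CITCO, incubated a further 23 hr, and then CellTiter-Fluor reagent is added before fluorescence is read. The line is HepG2 with stable hCAR and CYP2B6-2.2kb.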

[5] = target: Nuclear receptor subfamily 1 group I member 3 (Homo sapiens) (UniProt Q14994); assay: qHTS assay to identify small molecule antagonists of the constitutive androstane receptor (CAR) signaling pathway (AID 1224838);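 note: HepG2 cells stably expressing hCAR with CYP2B6 luciferase reporter stimulated by CITCO; nearly all actives have a fitted effect of over 40% in size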; note: potency is the fitted concentration of half-maximal effect
How it was run: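 Luminescence from a CYP2B6-2.2kb promoter reporter in hCAR-expressing HepG2 cells reflects CAR signaling. Cells received compounds at 15 concentrations and 50 nM CITCO (final), then incubated 24 h at 37 C/5% CO2.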

[6] = target: Nuclear receptor subfamily 1 group I member 3 (Homo sapiens) (UniProt Q14994); assay: qHTS assay to identify small molecule agonists of the constitutive androstane receptor (CAR) signaling pathway (AID 1224839); note: nearly all actives have a fitted effect of over 15% in size; note: potency is the fitted concentration of half-maximal effect;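 for activation: HepG2 cells stably carrying human CAR and a CYP2B6 luciferase reporter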
How it was run: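 In this screen, CAR-driven CYP2B6 promoter activity is measured by luminescence in HepG2-CYP2B6-hCAR cells after 24 h with test compounds and 0.75 uM PK11195 (final concentration).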

[7] = qHTS assay to identify small molecule antagonists of the estrogen related receptor signaling pathway with the pleiotropic PPARgamma coactivator (PGC) from Tox21 10K library (AID 1224841; call rule not given here; note: actives are mostly falling curves and most rising ones were filed inactive; nearly all actives have a fitted effect of over 50% in size; note: potency is the fitted concentration of half-maximal effect)
How it was run: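 Cells stably carrying the PGC/ERR reporter, seeded at 2,000 per well, received pin-transferred compounds 6 h post-plating. Exposure lasted 18 h at 37 C. Signal: One-Glo luminescence.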

[8] = qHTS assay to identify small molecule agonists of the estrogen related receptor signaling pathway with the pleiotropic PPARgamma coactivator (PGC) from Tox21 10K library (AID 1224842); note: nearly all actives have a fitted effect of over 15% in size
How it was run: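 PGC/ERR reporter cells (NTP line) were seeded 2,000 per well, rested 6 h at 37 C/5% CO2, then pin-dosed with compounds in DMSO for 18 h at 37 C; luciferase read by One-Glo luminescence after 30 min at room temperature.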

[9] = target: Thyrotropin receptor (Homo sapiens) (UniProt P16473); assay: qHTS assay to identify small molecule agonists of the thyroid stimulating hormone receptor (TSHR) signaling pathway (AID 1224843; calls by dose curve; note: nearly all actives have a fitted effect of over 45% in size)
How it was run: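 Compounds are titrated over 15 concentrations, in triplicate, onto TSHR-HEK293 cells seeded at 800/well. Plates sit 30 min at room temperature before cAMP-d2 and anti-cAMP cryptate are added; signal is read after a further hour.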

[10] = qHTS assay to identify small molecule agonists of the estrogen related receptor (ERR) signaling pathway from Tox21 library (AID 1224849; calls by dose curve; note: nearly all actives have a fitted effect of over 15% in size); settings: ERR reporter cell line, ONE-Glo luciferase, 18 h; at 92.4 µM (top of the series) unless noted
How it was run: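 Quantitative HTS in agonist format: NTP ERR cell line, compounds transferred in DMSO after 6 h plating, 18 h incubation at 37 C, ONE-Glo luminescence endpoint.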

[11] = qHTS RealTime-Glo MT Cell Viability Assay in HepG2 cells - 24 hour (AID 1224867); note: nearly all actives have a fitted effect of over 50% in size
How it was run: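 qHTS, HepG2, 600 cells/well, RealTime-Glo (NanoLuc + prosubstrate) added with cells; 5 h preincubation; DMSO compound addition; 37 C; luminescence at 0/8/16/24/32/40 h.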

[12] = A CellTox Green Cytotoxicity Assay to monitor cytotoxicity in HEK293 cells - 0 hour (AID 1224869); note: nearly all actives have a fitted effect of over 50% in size; note: potency is the fitted concentration of half-maximal effect
How it was run: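 Dead-cell fluorescence measured kinetically: asymmetric cyanine dye, HEK293, 600 cells/well, 5 h settle, 23 nL cpd/DMSO, 37 C, reads 0–40 h every 8 h.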

[13] = qHTS RealTime-Glo MT Cell Viability Assay in HepG2 cells - 40 hour (AID 1224870); note: nearly all actives have a fitted effect of over 50% in size; note: potency is the fitted concentration of half-maximal effect
How it was run: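 HepG2 cells mixed with RealTime-Glo MT reagents (NanoLuc plus cell-permeant prosubstrate) were seeded at 600 cells/well, incubated 5 h at 37 C/5% CO2, then pinned with compounds in DMSO; nonlytic luminescence tracked viability during 40 h treatment.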

[14] = qHTS assay to identify small molecule antagonists of the estrogen related receptor signaling pathway with the pleiotropic PPARgamma coactivator (PGC) from Tox21 10K library - cell viability counter screen (AID 1224840; active = well fitted cell-killing curve with a large enough effect in the repeat runs, not every such curve was filed as active; note: nearly all actives have a fitted effect of over 40% in size; note: potency is the fitted concentration of half-maximal effect)
How it was run: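 Cell viability is measured by CellTiter-Fluor fluorescence in PGC/ERR cells that receive compounds after a 6-hour attachment period and are then incubated 17.5 hours at 37 C.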

[15] = qHTS assay to identify small molecule agonists of H2AX (AID 1224845; active = well fitted activation curve with a large enough effect in the signal ratio in the repeat runs, not every such curve was filed as active; the % refers to the signal ratio)
How it was run: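 Wild-type CHO-K1 cells plated overnight, then exposed 3 hr at 37C to compounds at 15 concentrations (0.76% DMSO). Lysed, then HTRF anti-pH2AX(S139)-cryptate/anti-H2AX-d2 detection after 24 hr at room temperature; emissions 665 and 620 nm.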

[16] = qHTS assay to identify small molecule agonists of the hypoxia (HIF-1) signaling pathway (AID 1224846; active = well fitted activation curve with a large enough effect in the signal ratio in the repeat runs, not every such curve was filed as active; the % refers to the signal ratio)
How it was run: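 Agonist mode reporter screen. ME-180 cells stably expressing bla under HRE control received test compounds in DMSO for 17 hrs (37C, 5% CO2), and beta-lactamase activity was then detected with the CCF4-AM FRET substrate.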

[17] = qHTS assay to identify small molecule agonists of H2AX - cell viability counter screen (AID 1224847; calls by dose curve; note: nearly all actives have a fitted effect of over 30% in size; note: potency is the fitted concentration of half-maximal effect)
How it was run: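 Read-out: CellTiter-Glo luminescence, 30 min RT. Cells: wild-type CHO-K1, 1000/well, 10% FBS, plated overnight at 37C. Treatment: 15 concentrations, 3 hr, 37C, 0.76% DMSO.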

[18] = qHTS assay to identify small molecule antagonists of the estrogen related receptor (ERR) signaling pathway from Tox21 library (AID 1224848); note: nearly all actives have a fitted effect of over 50% in size; note: potency is the fitted concentration of half-maximal effect
How it was run: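 First, 2,000 ERR cells per well were plated and held 6 h at 37 C/5% CO2. Next, compounds in DMSO were pinned in and left 18 h at 37 C. Finally, ONE-Glo was added and luminescence read after 30 min at room temperature.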

[19] = qHTS assay to identify small molecule agonists of the hypoxia (HIF-1) signaling pathway - cell viability counter screen (AID 1224844; calls by dose curve; note: nearly all actives have a fitted effect of over 50% in size; note: potency is the fitted concentration of half-maximal effect)
How it was run: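 Viability counter screen: HRE-bla ME-180 cells plated 5 hrs before compound addition, treated 17 hrs at 37C and 5% CO2, then CellTiter-Glo added after the FRET reporter read; luminescence after 30 min.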

[20] = qHTS RealTime-Glo MT Cell Viability Assay in HEK293 cells - 32 hour (AID 1224868); note: nearly all actives have a fitted effect of over 50% in size; note: potency is the fitted concentration of half-maximal effect
How it was run: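 Assay medium contained NanoLuc luciferase plus cell-permeant prosubstrate, added with HEK293 cells at 600 cells/well. After 5 h at 37 C/5% CO2 compounds were added; plates stayed at 37 C for 40 h with serial luminescence reads.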
% is set by controls: 0 for no effect and ±100 for the full control effect.

Sequence of Thyrotropin receptor (Homo sapiens) (P16473 whole entry, looked up): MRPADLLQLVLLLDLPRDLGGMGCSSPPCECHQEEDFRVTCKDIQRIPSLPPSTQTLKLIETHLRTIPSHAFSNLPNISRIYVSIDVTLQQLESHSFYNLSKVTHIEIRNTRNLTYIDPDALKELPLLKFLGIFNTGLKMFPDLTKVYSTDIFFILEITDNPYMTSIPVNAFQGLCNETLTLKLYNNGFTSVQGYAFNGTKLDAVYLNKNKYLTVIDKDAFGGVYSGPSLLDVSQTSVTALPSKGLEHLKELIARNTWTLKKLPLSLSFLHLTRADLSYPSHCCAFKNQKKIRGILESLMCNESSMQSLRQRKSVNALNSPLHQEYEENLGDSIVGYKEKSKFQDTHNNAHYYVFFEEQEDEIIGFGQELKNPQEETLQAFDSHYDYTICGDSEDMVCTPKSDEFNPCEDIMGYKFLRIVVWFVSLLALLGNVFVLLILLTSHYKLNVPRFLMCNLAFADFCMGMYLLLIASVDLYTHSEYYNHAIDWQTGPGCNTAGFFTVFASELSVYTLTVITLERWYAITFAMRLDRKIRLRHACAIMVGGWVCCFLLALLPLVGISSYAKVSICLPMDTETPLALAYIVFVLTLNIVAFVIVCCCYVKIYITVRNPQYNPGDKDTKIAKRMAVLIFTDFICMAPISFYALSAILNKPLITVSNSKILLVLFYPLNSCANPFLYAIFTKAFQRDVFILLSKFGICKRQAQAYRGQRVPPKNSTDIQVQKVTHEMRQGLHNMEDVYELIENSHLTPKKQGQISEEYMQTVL
Sequence of Luciferin 4-monooxygenase (Photinus pyralis) (P08659 whole entry, looked up): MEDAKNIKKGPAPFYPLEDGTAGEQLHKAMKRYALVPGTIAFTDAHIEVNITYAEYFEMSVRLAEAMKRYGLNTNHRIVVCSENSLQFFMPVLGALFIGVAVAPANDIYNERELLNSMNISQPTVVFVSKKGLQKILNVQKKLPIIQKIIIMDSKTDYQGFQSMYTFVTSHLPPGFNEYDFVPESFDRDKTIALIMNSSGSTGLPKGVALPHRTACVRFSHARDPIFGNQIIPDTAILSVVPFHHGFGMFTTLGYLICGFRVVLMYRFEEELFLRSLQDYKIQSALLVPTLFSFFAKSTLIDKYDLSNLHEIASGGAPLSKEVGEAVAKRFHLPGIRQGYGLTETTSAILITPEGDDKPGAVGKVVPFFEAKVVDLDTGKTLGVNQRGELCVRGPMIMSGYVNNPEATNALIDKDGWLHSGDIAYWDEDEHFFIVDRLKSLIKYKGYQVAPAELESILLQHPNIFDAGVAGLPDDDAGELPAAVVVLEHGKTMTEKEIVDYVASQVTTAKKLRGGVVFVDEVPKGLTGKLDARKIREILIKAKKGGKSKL
Sequence of Nuclear receptor subfamily 1 group I member 3 (Homo sapiens) (Q14994 whole entry, looked up): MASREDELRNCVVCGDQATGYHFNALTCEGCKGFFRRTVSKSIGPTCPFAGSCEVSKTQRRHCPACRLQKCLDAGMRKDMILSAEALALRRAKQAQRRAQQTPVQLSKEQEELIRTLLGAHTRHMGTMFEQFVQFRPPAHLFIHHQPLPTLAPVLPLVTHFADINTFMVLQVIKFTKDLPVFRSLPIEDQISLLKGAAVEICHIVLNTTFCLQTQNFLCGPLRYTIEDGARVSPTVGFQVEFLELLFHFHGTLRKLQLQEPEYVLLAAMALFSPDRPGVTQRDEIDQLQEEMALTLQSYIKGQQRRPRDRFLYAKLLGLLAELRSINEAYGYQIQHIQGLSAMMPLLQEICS

NNc1nc(-c2ccccc2)cs1
active: Potency [1] 7.05 µM | Potency [2] 32.6 µM | Potency [6] 49.9 µM
inactive: Potency [3] | Potency [4] | Potency [5] | Potency [7] | Potency [8] | Potency [9] | activity change, positive = activation [10] -30.7% | Potency [11] | Potency [12] | Potency [13]

CCCCC(CC)COC(=O)c1ccccc1C(=O)O (stereo unspecified)
inactive: Potency [1] | Potency [2] | Potency [3] | Potency [4] | Potency [6] | Potency [14] | Potency [8] | Potency [15] | Potency [16] | Potency [17] | activity change, positive = activation [10] -12.5% | Potency [11] | Potency [12] | Potency [13]

O=C(N/N=C/c1ccccc1O)c1ccncc1
active: Potency [1] 9.44 µM | Potency [2] 27.5 µM | Potency [18] 11.9 µM
inactive: Potency [3] | Potency [4] | Potency [5] | Potency [6] | Potency [8] | Potency [9] | Potency [17] | activity change, positive = activation [10] -42.8% [at 42.5 µM] | Potency [11] | Potency [13]

CSc1cnc(C)cn1
active: Potency [12] 56.4 µM
inactive: Potency [1] | Potency [2] | Potency [3] | Potency [4] | Potency [14] | Potency [9] | Potency [19] | Potency [15] | Potency [16] | Potency [17] | Potency [11] | Potency [20] | Potency [13]

CC[C@H](c1ccc(O)cc1)[C@@H](CC)c1ccc(O)cc1
inactive: Potency [2] | Potency [3] | Potency [4] | Potency [15] | Potency [11] | Potency [12] | Potency [13]
active: Potency [1] 27.3 µM | Potency [5] 0.473 µM | Potency [20] 27.5 µM
101 µM (active) and inactive: Potency [17]
54.9 µM (active) and inactive: Potency [19]

NNc1nc(-c2ccc(N)cc2)cs1
active: Potency [1] 54.5 µM | Potency [2] 35.6 µM | Potency [14] 61.1 µM | Potency [7] 61.1 µM | Potency [18] 61.1 µM
inactive: Potency [3] | Potency [4] | Potency [5] | Potency [8] | Potency [19] | activity change, positive = activation [10] -40.8% | Potency [11] | Potency [12] | Potency [13]

CN(C)[C@@H]1C(=O)C(C(N)=O)=C(O)[C@@]2(O)C(=O)C3=C(O)c4c(O)ccc(Cl)c4[C@@H](O)[C@H]3C[C@@H]12
inactive: Potency [1] | Potency [2] | Potency [3] | Potency [4] | Potency [14] | Potency [8] | Potency [9] | Potency [19] | Potency [15] | Potency [18] | activity change, positive = activation [10] -10.9% [at 42.5 µM] | Potency [11] | Potency [20] | Potency [12] | Potency [13]

Cc1cccc2c1cc1ccc3cccc4ccc2c1c34
inactive: Potency [1] | Potency [2] | Potency [5] | Potency [7] | Potency [8] | Potency [19] | Potency [15] | Potency [18] | Potency [11] | Potency [13]
active: Potency [6] 15.7 µM | activity change, positive = activation [10] 35.4%

NC(=O)N1C(=O)C(C(=O)c2cc(Cl)cs2)c2cc(F)c(Cl)cc21 (stereo unspecified)
active: Potency [1] 27.3 µM | Potency [2] 71 µM | Potency [14] 30.6 µM | Potency [7] 38.6 µM
inactive: Potency [5] | Potency [6] | Potency [8] | Potency [9] | Potency [15] | Potency [18] | activity change, positive = activation [10] -9.34% | Potency [20]

CC(C)(C)C1CCC(CC2=C(O)c3ccccc3C(=O)C2=O)CC1 (stereo unspecified)
inactive: Potency [1] | Potency [2] | Potency [5] | Potency [6] | Potency [8] | Potency [9] | Potency [19] | Potency [15] | Potency [16] | Potency [17] | activity change, positive = activation [10] -24.7% [at 42.5 µM] | Potency [11] | Potency [20] | Potency [12] | Potency [13]

CS(=O)(=O)CCNCc1ccc(-c2ccc3ncnc(Nc4ccc(OCc5cccc(F)c5)c(Cl)c4)c3c2)o1
inactive: Potency [2] | Potency [5] | Potency [6] | Potency [8] | Potency [9] | Potency [15] | activity change, positive = activation [10] -48.5% [at 42.5 µM] | Potency [12]
active: Potency [1] 6.68 µM | Potency [19] 10.7 µM | Potency [18] 9.44 µM

CC(C)(C)C(=O)OCOC(=O)C1N2C(=O)CC2S(=O)(=O)C1(C)C (stereo unspecified)
inactive: Potency [1] | Potency [2] | Potency [3] | Potency [4] | Potency [14] | Potency [9] | Potency [19] | Potency [15] | Potency [16] | Potency [20] | Potency [12] | Potency [13]

O=C(Nc1cccc([N+](=O)[O-])c1)c1cc2ccccc2cc1O
inactive: Potency [8] | Potency [9] | Potency [19] | Potency [15] | activity change, positive = activation [10] -21.9% | Potency [12] | Potency [13]
active: Potency [1] 4.33 µM | Potency [2] 1.59 µM | Potency [4] 9.69 µM | Potency [6] 2.43 µM | Potency [14] 3.86 µM | Potency [17] 11.3 µM

[O-][n+]1ccccc1SSc1cccc[n+]1[O-]
inactive: activation [8] -33.7% [at 19 µM] | activation [9] 15.2% [at 19 µM] | activity change, positive = activation [10] -64% [at 19 µM]
active: Potency [1] 0.366 µM | Potency [2] 0.425 µM | Potency [3] 0.92 µM | Potency [4] 0.206 µM | Potency [7] 1.64 µM | Potency [19] 0.117 µM | Potency [18] 0.259 µM | Potency [20] 1.31 µM | Potency [13] 0.165 µM

CCN(Cc1cccnc1)C(=O)c1cccc(Cl)c1[C@]1(C)C(=O)N(Cc2ccc(OC)cc2OC)c2ccc(Cl)cc21
inactive: Potency [2] | Potency [4] | Potency [5] | Potency [6] | Potency [15] | Potency [17] | Potency [12]
active: Potency [1] 28.6 µM | Potency [20] 20.4 µM
